Sampled rows, rich in hits. Any-hit rate of the full collection: about 32%.
PostGolgi ctrl: yeast control strain growth, post-Golgi counter-screen. AID 738. inhibition, % at 10 µM. efflux-deficient yeast background strain, growth absorbance A615, 16 h. 5% of 98,000 active
PostGolgi yeast: growth inhibition of a yeast mutant, post-Golgi transport screen | post-Golgi transport phenotypic cell assay | inhibition, % at 10 µM | AID 739 | 0.9% of 98,000 active;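 note: yeast cells grown in 1536-well plates; yeast grown about 18 h at 30C before absorbance read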
CYP2C9 inh: inhibitors of human CYP2C9; P11712; CYP2C9 Supersomes, luciferin-H conversion, luminescence; inhibition, % at 5 µM; 20% of 96,000 active; AID 777;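 active = blocking of liver enzyme CYP2C9 beyond about 50% at 5 µM, limit read from the data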
CYP2C19 inhib: human CYP2C19 inhibition. P33261. CYP2C19 Supersomes, luciferin-H EGE luminescence, 30 min. inhibition, % at 5 µM. 21% of 96,000 active;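 active = CYP2C19 inhibition above a set limit at 5 µM in the primary screen, cut at about 50% in these data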;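 note: plate controls were negative control wells for no effect and 2.5 mM tranylcypromine positive control for full effect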
Target sequence (P33261 whole entry, looked up): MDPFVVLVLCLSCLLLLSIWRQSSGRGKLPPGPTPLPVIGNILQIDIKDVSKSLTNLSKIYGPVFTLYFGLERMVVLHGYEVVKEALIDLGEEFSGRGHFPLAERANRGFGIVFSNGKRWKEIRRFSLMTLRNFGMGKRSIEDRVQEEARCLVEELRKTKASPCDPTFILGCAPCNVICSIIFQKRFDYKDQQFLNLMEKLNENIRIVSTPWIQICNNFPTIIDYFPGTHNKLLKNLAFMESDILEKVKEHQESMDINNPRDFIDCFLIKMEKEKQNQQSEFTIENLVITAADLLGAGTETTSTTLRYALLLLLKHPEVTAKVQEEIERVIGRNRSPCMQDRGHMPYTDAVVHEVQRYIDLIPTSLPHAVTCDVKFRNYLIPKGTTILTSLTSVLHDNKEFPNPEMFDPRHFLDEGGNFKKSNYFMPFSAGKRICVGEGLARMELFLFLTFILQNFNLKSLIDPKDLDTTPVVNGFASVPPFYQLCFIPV
CYP2C19 act: cytochrome P450 2C19 (human) activation; P33261; recombinant CYP2C19, luciferin-H EGE luminescence; active compounds read high; 0 = fully inhibited enzyme, 1 = untreated enzyme; activation factor at 5 µM; 96,000 tested, under 10 active; AID 1025;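 active = activation factor of at least 2 at 5 µM in the primary screen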;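 note: 0 = wells with 2.5 mM tranylcypromine and 1 = vehicle-only wells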
CYP2C9 activ: CYP2C9 (human) activation. 1.4% of 96,000 active. recombinant CYP2C9, luciferin-H conversion, luminescence; active compounds read high; factor 1 = untreated enzyme, 0 = blocked. P11712. activation factor at 5 µM;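 active = activation factor of 2 or more for CYP2C9 at a 5 µM dose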;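 note: 0 = sulfaphenazole-blocked wells and 1 = vehicle-only wells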
* = called active by the depositor; / = no result shown. Cut-off read from the data, not from the text of the source, unless noted: active = inhibition above about 30%; inactive = the rest.

SMILES | PostGolgi ctrl | PostGolgi yeast | CYP2C9 inh | CYP2C19 inhib | CYP2C19 act | CYP2C9 activ
COc1cc(C(=O)NC(=S)Nc2ccc3oc(=O)ccc3c2)cc(OC)c1OC | -6.1 | 7.3 | 3.1 | 2.3 | 1 | 1
Cc1cc2ccccc2nc1SCC(=O)N1c2ccccc2CC1C (configuration not stated) | 19.6 | -4.4 | 9.5 | 13.4 | 0.9 | 0.9
COc1ccc(NC(=O)C23CCC(C)(C(=O)C2)C3(C)C)cc1 (configuration not stated) | 1.1 | -6.9 | 1.5 | 8.4 | 0.9 | 1
CCN(CC)c1cccc(OCC(=O)N(C)CCC#N)c1 | -0.8 | -0.8 | -6.8 | -11.1 | 1.1 | 1.1
Cn1c(=O)c2c(ncn2CC(=O)N2CCN(c3ccc(F)cc3)CC2)n(C)c1=O | 8.2 | 3.6 | 77.7* | -0.2 | 1 | 0.2
O=C(CSc1nnnn1-c1ccc(F)cc1)Nc1ccc(N2CCOCC2)c(Cl)c1 | 8.3 | 1.8 | -8.9 | -4.3 | 1 | 1.1
CC1(C)CC(=O)C=C(Nc2ccc(S(N)(=O)=O)cc2)C1 | -9.2 | 0.3 | 26.5 | -5.7 | 1.1 | 0.7
CCC(=O)N(CCC(c1ccccc1)c1ccco1)Cc1cccs1 (configuration not stated) | 48.5* | -16.2 | 69.0* | 36.1 | 0.6 | 0.3
COCCCNC(NC(=O)c1ccc(Cl)cc1)C(Cl)(Cl)Cl (configuration not stated) | 11.2 | 2.9 | 25.2 | 43.3 | 0.6 | 0.7
CC(C)Cn1c(SCC(=O)N2CCN(S(=O)(=O)c3ccccc3)CC2)nc2ccccc21 | 13.1 | 13.0 | 78.5* | 79.7* | 0.2 | 0.2
CCCCC1(C)OC(=O)C(=Cc2ccc(N(C)C)cc2)C(=O)O1 (configuration not stated) | 30.9* | 2.9 | -8.2 | 2.4 | 1 | 1.1
CCn1c(C(=O)N2CCC(C(=O)N3CCN(c4ccccn4)CC3)CC2)cc2sccc21 | 3.7 | 0.0 | -60.2 | 65.2* | 0.3 | 1.6
O=C(c1ccc(CS(=O)(=O)c2ccc(Br)cc2)o1)N1CCN(c2ncccn2)CC1 | 3.2 | 0.0 | 80.9* | 56.1* | 0.4 | 0.2
CS(=O)(=O)Nc1ccccc1C(=O)Nc1cc(Cl)cc(Cl)c1 | 3.7 | -1.1 | 38.3 | -0.2 | 1 | 0.6
Cc1cccc(N2C(=O)C(Cl)=C(Nc3c(C)n(C)n(-c4ccccc4)c3=O)C2=O)c1C | -0.1 | -10.2 | 22.7 | 8.9 | 0.9 | 0.8
O=C(CCc1nc2ccccc2c(=O)[nH]1)N1CCN(C/C=C/c2ccccc2)CC1 | -7.0 | 18.8 | 51.8* | 33.0 | 0.7 | 0.5
COc1ccccc1CC1(C)NC(=O)N(CC(=O)N2CCc3ccccc3C2)C1=O (configuration not stated) | 19.3 | -4.7 | 70.0* | 12.4 | 0.9 | 0.3
Cc1ccc(OCCSc2nnc(-c3ccncc3)n2C)cc1 | -6.2 | 0.2 | 42.9 | 92.7* | 0.1 | 0.6
CCc1noc(C)c1C(=O)Nc1ncc(C)s1 | -2.2 | 18.7 | 32.7 | 47.4 | 0.5 | 0.7
COc1cc(/C=N/N(C)c2ccccc2)ccc1O | 7.7 | -3.9 | 74.3* | 82.2* | 0.2 | 0.3
COc1cc(N2C(=O)CSC23C(=O)Nc2ccccc23)cc(OC)c1OC (configuration not stated) | 6.8 | 4.2 | 19.4 | 21.3 | 0.8 | 0.8
CCOc1ccc(-n2c(SCC(=O)NCc3ccco3)nc3c(c2=O)SCC3)cc1 | 11.9 | -0.6 | 62.3* | 26.0 | 0.7 | 0.4
COc1ccc(-c2cc(C(F)(F)F)nc(SCCC(=O)N3CCOCC3)n2)cc1 | 16.6 | 18.3 | 13.8 | 1.7 | 1 | 0.9
Cc1cc(C)c(C#N)c(SCC2COc3ccccc3O2)n1 (configuration not stated) | 20.9 | 5.4 | 31.5 | 32.2 | 0.7 | 0.7
CCOP(=O)(c1c(F)c(F)c(F)c(F)c1F)C(O)c1ccccc1 (configuration not stated) | -5.7 | 15.6 | 16.9 | 35.8 | 0.6 | 0.8
SMILES | PostGolgi ctrl | PostGolgi yeast | CYP2C9 inh | CYP2C19 inhib | CYP2C19 act | CYP2C9 activ
COC(=O)c1[nH]c2ccc(C)cc2c1NS(=O)(=O)c1ccc(F)c(C)c1 | 15.0 | -8.0 | 52.1* | 75.5* | 0.2 | 0.5
Cn1c(=O)[nH]c(=O)c2c1nc(N1CCOCC1)n2CCSc1nc2ccccc2[nH]1 | 5.3 | 1.4 | -6.0 | -21.6 | 1.2 | 1.1
COCCNC(=O)c1ccccc1NC(=O)c1ccc(OC)c(OC)c1 | 11.1 | -13.4 | 33.3 | 2.9 | 1 | 0.7
O=C(CSc1ncnc2sc3c(c12)CCCC3)c1ccco1 | 45.8* | -0.2 | -3.3 | -1.6 | 1 | 1
O=C(CCc1nc(-c2ccccc2)no1)NCCc1ccccc1 | 11.3 | 0.3 | 36.1 | 46.0 | 0.5 | 0.6
N#CC1=C(N)OC2=C(C(=O)CCC2)C12CCC1(CC2)OCCO1 | 46.1* | -6.7 | 1.2 | 5.1 | 0.9 | 1
Cc1ccc(-c2cnc(NC(=O)c3cccc(Br)c3)s2)c(C)c1 | -2.1 | -8.4 | 33.4 | -2.9 | 1 | 0.7
O=C1CC(N2CCN(Cc3ccc4c(c3)OCO4)CC2)C(=O)N1CCc1ccccc1 (configuration not stated) | 2.4 | -3.9 | 3.0 | 14.1 | 0.9 | 1
CCc1nc(C)cn1S(=O)(=O)c1cc(Cl)c(OC)cc1Cl | 4.9 | 7.2 | -8.0 | 42.9 | 0.6 | 1.1
CCc1[nH]nc2c1C(c1cccc(OC(=O)N3CCOCC3)c1)C(C#N)=C(N)O2 (configuration not stated) | -0.9 | 10.0 | 37.4 | 70.3* | 0.3 | 0.6
Cc1ccc(NC(=O)CSC2=C(C#N)C(c3ccco3)C3=C(CC(C)(C)CC3=O)N2)cc1 (configuration not stated) | 13.5 | 3.4 | 95.7* | 92.8* | 0.1 | 0
CCn1c(SCc2c(F)cccc2Cl)nnc1-c1ccco1 | 11.9 | -7.5 | -11.9 | 60.7* | 0.4 | 1.1
CCn1c(SCC(=O)Nc2cccc(OC)c2)nnc1-c1ccc(Cl)cc1 | 9.1 | -7.8 | -5.8 | 0.4 | 1 | 1.1
CCN(Cc1ccccc1)S(=O)(=O)c1ccc(S(=O)(=O)N2CCN(C)CC2)cc1 | 5.7 | -7.5 | 9.2 | 4.8 | 1 | 0.9
c1ccc(-c2nc(CSc3n[nH]c(-c4cccs4)n3)cs2)cc1 | 33.7* | -0.8 | 32.6 | 60.2* | 0.4 | 0.7
FC(F)(F)c1cccc(Cn2nnnc2-c2ccc(Cl)cc2)c1 | 20.6 | 1.6 | 61.3* | 92.3* | 0.1 | 0.4
N#Cc1ccc(CSc2nnc(-c3cnccn3)o2)cc1 | 6.5 | -3.1 | 27.2 | 70.3* | 0.3 | 0.7
C=CCn1c(COc2ccccc2)nnc1SC(C)C(=O)N/N=C/c1cc(Cl)ccc1O (configuration not stated) | 11.0 | 0.9 | 50.0* | 35.1 | 0.6 | 0.5
Cc1ccc(S(=O)(=O)N2CCCC2C(=O)O)s1 (configuration not stated) | 0.4 | -39.9 | 2.9 | -2.3 | 1 | 1
Cc1ccc(S(=O)(=O)N2CCOCC2)cc1C(=O)NCc1ccc2c(c1)OCO2 | 4.1 | 13.4 | 48.0 | 24.6 | 0.8 | 0.5
Cc1ccc2cccc(NC(=O)c3ccc(Br)o3)c2n1 | 16.2 | 2.4 | -45.8 | -7.8 | 1.1 | 1.5
CCOC(=O)C1CCN(C(=O)c2cn(-c3ccccc3)nc2-c2cccnc2)CC1 | / | / | 39.4 | 20.5 | 0.8 | 0.6

Screening results: PubChem, several laboratories
